From PubChem BioAssay AID1347420 (Sanford-Burnham Center for Chemical Genomics, 2020) come the findings set out here.

Several values for one entry are separate records, joined by “and”; a condition that tells them apart may be missing. Equal values may be shown once. The campaign covered roughly 1,300 compounds. About 980 (75%) were called active. About 4% were inconclusive and are not listed. The list shows a part of the results. Values without a mark were called inactive.

The inhibition is the change of the read-out against control, counted positive when it falls.

The target in this test is Sulfhydryl oxidase 1 (Homo sapiens) (UniProt O00391). Briefly: QSOX1 enzyme inhibitors, primary screen, biochemical, HyperBlu H2O2 luminescence, HTS (AID 1347420). Also: values above 100% were filed as inconclusive. Conditions: recombinant QSOX1, HyperBlu H2O2 luminescence; at 12.5 µM; hits give high values; active = any value above zero.
Chain of Sulfhydryl oxidase 1 (Homo sapiens) (O00391 whole entry, looked up): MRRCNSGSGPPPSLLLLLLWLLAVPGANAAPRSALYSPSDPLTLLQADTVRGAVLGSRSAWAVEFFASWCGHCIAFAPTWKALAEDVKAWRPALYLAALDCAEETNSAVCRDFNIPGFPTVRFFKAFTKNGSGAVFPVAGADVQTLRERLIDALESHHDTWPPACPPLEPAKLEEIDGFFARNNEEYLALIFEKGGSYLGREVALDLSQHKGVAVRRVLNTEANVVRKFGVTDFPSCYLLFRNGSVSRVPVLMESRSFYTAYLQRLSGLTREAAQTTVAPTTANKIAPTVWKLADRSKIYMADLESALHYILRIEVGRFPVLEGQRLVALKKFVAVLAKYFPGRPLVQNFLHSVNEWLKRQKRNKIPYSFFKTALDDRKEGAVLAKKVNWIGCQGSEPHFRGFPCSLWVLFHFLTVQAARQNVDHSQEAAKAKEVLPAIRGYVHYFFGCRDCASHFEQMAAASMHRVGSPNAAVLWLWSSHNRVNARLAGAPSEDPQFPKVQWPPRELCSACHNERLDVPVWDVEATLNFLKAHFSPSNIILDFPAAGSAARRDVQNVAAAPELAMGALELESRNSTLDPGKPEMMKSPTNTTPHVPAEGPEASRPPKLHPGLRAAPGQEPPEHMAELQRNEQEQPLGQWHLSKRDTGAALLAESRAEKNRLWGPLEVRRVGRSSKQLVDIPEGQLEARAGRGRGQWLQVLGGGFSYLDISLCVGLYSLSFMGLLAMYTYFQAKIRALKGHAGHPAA
For `CCCCCCCCCCC/C=C\C(C)(C)/C=C\CCCC(=O)O`, the inhibition is 25.2% (active). Turning to `Nc1nc(N)c(N=O)c(OCC2CCCCC2)n1`, the inhibition is 29.8% (active).

For the compound `O=C(O)[C@H]1NCCC[C@H]1C(=O)O`, the inhibition is -4.7%. With `CC(C)(C)c1ccc(C(O)CCCN2CCC(C(O)(c3ccccc3)c3ccccc3)CC2)cc1` (centres undefined) the figure was 6.1% (active); with `C[C@@]1(C2CCCC2)Cc2cc(OCC(=O)O)c(Cl)c(Cl)c2C1=O`, 18.3% (active). As for `CC(=O)Oc1cc(C(C)C)c(OCCN(C)C)cc1C`, the inhibition is 0.5% (active). With `NCCCC(=O)O` the figure was 25.9% (active); with `Nc1nc(Cl)nc2c1ncn2[C@@H]1O[C@H](CO)[C@H](O)C1O` (some centres undefined), 13.7% (active); with `CC1=C(CC(=O)O)c2cc(F)ccc2/C1=C\c1ccc(S(C)=O)cc1` (centres undefined), 14.1% (active). With `N[C@H](C(=O)O)[C@H]1C[C@@H]1C(=O)O` the figure was 20.9% (active); with `O=C(O)C1=CCCNC1`, 5.6% (active); with `O=C1NC(c2cccc([N+](=O)[O-])c2)=CCN1c1ccccc1O`, 24.8% (active). With `COc1ccccc1N1CCN(CCN2C(=O)CC3(CCCC3)CC2=O)CC1` the figure was 61.3% (active); with `O=C(O)c1cc([N+](=O)[O-])ccc1NCCCc1ccccc1`, 84.4% (active).

Turning to `CN(C)CCCN1c2ccccc2CCc2ccc(Cl)cc21`, the inhibition is -0.4%. The result for `CN1CCN2c3ccccc3Cc3ccccc3C2C1` (centres undefined) reads 9.7% (active); that for `COCCc1ccc(OCC(O)CNC(C)C)cc1` (centres undefined), -17.5%. The result for `N[C@H](CO)C(=O)O` reads 6.6% (active); that for `CCCCCCCCCCCCCCCCCCNC(=O)OCC(COP(=O)([O-])OCC[n+]1ccsc1)OC` (centres undefined), 10.6% (active).

On to `CC(C)NCC(O)c1ccc(O)c(O)c1` (centres undefined), for which the inhibition is 29% (active) and 11.6% (active). In the case of `N#Cc1cc2nc(O)c(O)nc2cc1[N+](=O)[O-]`, the inhibition was 69.8% (active). On to `O=c1[nH]cc(F)c(=O)[nH]1`, for which the inhibition is 13.9% (active). With `CC(C)(Oc1ccc(CCNC(=O)c2ccc(Cl)cc2)cc1)C(=O)O` the figure was 5.4% (active); with `COc1cccc(C(=O)NCCN2CCN(c3ccc(Cl)cc3)CC2)c1`, 45.7% (active); with `O=C(O)COCCN1CCN(C(c2ccccc2)c2ccc(Cl)cc2)CC1` (centres undefined), 6.6% (active). Turning to `CCCCC[C@H](CC(=O)NO)C(=O)N[C@H](C(=O)N1CCC[C@H]1CO)C(C)C`, the inhibition is -27.8%. With `Cn1c(=O)c2[nH]c(-c3ccc(S(=O)(=O)O)cc3)nc2n(C)c1=O` the figure was 31.8% (active); with `CCN1CCCC1CNC(=O)c1cc(S(N)(=O)=O)ccc1OC` (centres undefined), -11.2%; with `Fc1ccc(CN(C2=NCCN2)c2c(Cl)cccc2Cl)cc1`, -1.5%. For the compound `NC[C@H](O)c1ccc(O)c(O)c1`, the inhibition was 55.1% (active). Regarding `O=C(O)c1cc2cc(F)ccc2[nH]1`, the inhibition is 1% (active).

Regarding `COC(=O)[C@@H]1[C@H]2C[C@H]3c4[nH]c5ccccc5c4CCN3C[C@@H]2CC[C@@H]1O`, the inhibition was -38.2%. On to `O=C1NCC2(CCN(CCc3ccccc3)CC2)O1`, for which the inhibition was 10.5% (active).

As for `Nc1nc2c(ncn2COCCO)c(=O)[nH]1`, the inhibition is 19.3% (active).

On to `Cn1c(=O)c2[nH]c(C3CCCC3)nc2n(C)c1=O`, for which the inhibition is 7.5% (active). For `CCCn1c(=O)c2c(ncn2C)n(CCC)c1=O`, the inhibition was 11.9% (active).

Take `CC(C)(C=O)Cc1cc(C(C)(C)C)c(O)c(C(C)(C)C)c1`: the inhibition was 2.8% (active).

`COc1ccccc1CNCCCCCCNCCCCCCCCNCCCCCCCNc1ccccc1OC`: the inhibition is 0.8% (active). As to `Nc1ncnc2nc(-c3ccc(N4CCOCC4)nc3)cc(-c3cccc(Br)c3)c12`, the inhibition is -3%. For the compound `Nc1ncnc2c1ncn2[C@@H]1O[C@H](COP(=O)(O)OP(=O)(O)OP(=O)(O)OP(=O)(O)OC[C@@H]2O[C@H](n3cnc4c(N)ncnc43)C(O)[C@@H]2O)[C@H](O)C1O` (some centres undefined), the inhibition was 11.6% (active). With `NCCNC(=O)c1ncsc1-c1cccc(F)c1` the figure was -11.5%. With `O=C(NCCN1CCOCC1)c1ccc(Cl)cc1` the figure was 5.4% (active); with `Fc1ccc(C(c2ccc(F)cc2)N2CCN(C/C=C/c3ccccc3)CC2)cc1`, 5.6% (active). Regarding `CCCCCCC(=O)OC1CC(C)(C)NC(C)(C)C1`, the inhibition is -7.9%.

Take `Cc1nn(-c2ccccc2)c(C)c1C=NN1CCN(Cc2ccccc2)CC1`: the inhibition is -0.7%. The result for `CCN(CC)CCNC(=O)c1cc(Cl)c(N)cc1OC` reads 2.2% (active).

With `CC[C@@H](CO)Nc1nc(NCc2ccccc2)c2ncn(C(C)C)c2n1`, the inhibition was 24.9% (active). With `O=C(CCc1ccc(O)cc1)c1c(O)cc(O)cc1O` the figure was 35.5% (active); with `CN(C)CCC(c1ccc(Br)cc1)c1ccccn1` (centres undefined), -10.9%.

With `Cc1nc2sccn2c(=O)c1CCN1CCC(=C(c2ccc(F)cc2)c2ccc(F)cc2)CC1`, the inhibition is 7.1% (active). Turning to `[Li+]`, the inhibition is 6.5% (active). `c1cnc2c(c1)ccc1cccnc12`: the inhibition was 9.8% (active).

Regarding `C#C[C@]1(O)CC[C@H]2[C@@H]3CCC4=Cc5oncc5CC4(C)[C@H]3CCC21C` (some centres undefined), the inhibition was 22.1% (active). As for `Cn1c(=O)c2[nH]c(-c3ccccc3)nc2n(C)c1=O`, the inhibition was 14.7% (active).

On to `c1cc(CN2CCCCC2)cc(OCCCNc2nc3ccccc3s2)c1`, for which the inhibition was 7.9% (active). As to `Cc1cc(NC(=O)Nc2ccc3c(ccn3C)c2)sn1`, the inhibition was 13.4% (active).

For `Nc1nc2[nH]c(=O)cnc2c(=O)[nH]1`, the inhibition was -15.8%. On to `Cn1cc(C(F)(F)F)nc1-c1ccc(OCC(O)CNCCOc2ccc(O)c(C(N)=O)c2)cc1` (centres undefined), for which the inhibition was 45.1% (active).

As for `CN(C)CCCN1c2ccccc2Sc2ccc(C(F)(F)F)cc21`, the inhibition is 83.7% (active). The result for `Cc1cc2c(cc1Cl)N(C(=O)Nc1ccnc3ccccc13)CC2` reads 52.9% (active); that for `Cc1c(OCC(F)(F)F)ccnc1CS(=O)c1nc2ccccc2[nH]1` (centres undefined), 2.3% (active). As to `Brc1c(Br)c(Br)c2n[nH]nc2c1Br`, the inhibition is 29.4% (active).

On to `Oc1ccc(Cn2cc[nH]c2=S)cc1`, for which the inhibition was 22.2% (active). On to `CN1CCC2(CCN3CCc4c(oc5ccccc45)C3C2)N(C)C1=O` (centres undefined), for which the inhibition is 4.5% (active). For `O=C(O)c1cc(=O)c2c(Cl)cc(Cl)cc2[nH]1`, the inhibition was 23.5% (active). The result for `CC(O)C(O)[C@H]1CNc2nc(N)[nH]c(=O)c2N1` (some centres undefined) reads -1.8%; that for `CC(C)C[C@H]1C(=O)N2CCC[C@H]2[C@]2(O)O[C@](NC(=O)[C@@H]3C=C4c5cccc6[nH]c(Br)c(c56)C[C@H]4N(C)C3)(C(C)C)C(=O)N12`, 33.5% (active). With `OC[C@H]1O[C@@H](n2cnc3cncnc32)[C@H](O)[C@@H]1O` the figure was 17% (active); with `C=C/C(C)=C/[C@@]1(C)SC(=O)C(C)=C1O`, 13.4% (active).

For the compound `c1ccc(C2CN3CCSC3=N2)cc1` (centres undefined), the inhibition was -12.3%. With `N[C@@H](Cn1ccc(=O)c(O)c1)C(=O)O` the figure was 10.1% (active). Take `CN(C)CCC=C1c2ccccc2C=Cc2ccccc21`: the inhibition is -6.8%. Consider `CC(=O)O[C@H]1C(=O)[C@@]2(C)C([C@H](OC(=O)c3ccccc3)[C@]3(O)C[C@H](OC(=O)[C@H](O)[C@@H](NC(=O)c4ccccc4)c4ccccc4)C(C)=C1C3(C)C)[C@]1(OC(C)=O)CO[C@@H]1C[C@@H]2O` (some centres undefined), for which the inhibition was -4.9%. With `N=C(N)SCCN`, the inhibition is -3.9%. Turning to `Cn1cc(C(=O)OCC2CCN(CCNS(C)(=O)=O)CC2)c2ccccc21`, the inhibition was -1%. Turning to `CCNC(=O)N1CCN(CCCC(c2ccc(F)cc2)c2ccc(F)cc2)CC1`, the inhibition was 8.8% (active). The result for `COc1nc(C)nc(Cl)c1NC1=NCCN1` reads 12.9% (active); that for `NS(=O)(=O)C1=[C+]C=[C+]c2c1c([N+](=O)[O-])cc1nc([O-])c([O-])nc21`, 79% (active); that for `CC(C)NCC(O)COc1ccc(CC(N)=O)cc1` (centres undefined), 7.4% (active). Take `CCCOC(=O)c1c(-c2ccccc2)nc(CC)c(C(=O)SCC)c1CCC`: the inhibition is -2.7%. The result for `CCCCOc1cc(CC2CNC(=O)N2)ccc1OC` (centres undefined) reads 2.2% (active); that for `CCCCNc1cc(C(=O)O)cc(S(N)(=O)=O)c1Oc1ccccc1`, -9.6%; that for `NCCSSCCN`, 47.5% (active). With `CC(C)ON([C@@H](C(=O)NO)C(C)C)S(=O)(=O)c1ccc(-c2ccccc2)cc1` the figure was 8.1% (active).

`Cn1c(=O)c2c(ncn2C)n(C)c1=O`: the inhibition is -2%. The result for `CNCC(O)c1ccc(O)c(O)c1` (centres undefined) reads 39.2% (active); that for `Cc1cc(NC2CCCCC2)nc(-n2nc(C)cc2C)n1`, 6.3% (active); that for `CC1CN(S(=O)(=O)c2cccc3cnccc23)CCN1` (centres undefined), 4.9% (active). With `CC1CCN=C(N)S1` (centres undefined) the figure was 29.6% (active); with `CN1CC(=O)N/C1=N\C(=O)Nc1cccc(Cl)c1`, -0.6%; with `COc1ccc(Cl)cc1C(=O)NCCc1ccc(S(=O)(=O)NC(=O)NC2CCCCC2)cc1`, 7.7% (active). Regarding `COC(=O)[C@H]1[C@H]2C[C@H]3c4[nH]c5ccccc5c4CCN3C[C@H]2CC[C@@H]1O`, the inhibition was 50.6% (active). With `COc1cc(SC)ccc1C(=O)N1CCC(Cc2ccccc2)CC1` the figure was -5.8%; with `CN1CCc2cc(Cl)c(O)cc2[C@@H](c2ccccc2)C1`, 35.8% (active).

For `CCCn1c(=O)c2[nH]c(-c3ccc(S(=O)(=O)O)cc3)nc2n(CCC)c1=O`, the inhibition was 20.3% (active). With `CCN(CC)CCCC(C)Nc1c2ccc(Cl)cc2nc2ccc(OC)cc12` (centres undefined), the inhibition was -13%. With `CNCCC(Oc1ccccc1C)c1ccccc1` (centres undefined) the figure was 0.9% (active); with `CN(C)CCN(Cc1cccs1)c1ccccn1`, 4.7% (active); with `N=C(N)N1CCc2ccccc2C1`, 18.5% (active). The result for `C=C1C[C@@]23CC[C@H]4[C@@](C)(CCC[C@@]4(C)C(=O)O)[C@@H]2CC[C@]1(O)C3` reads 9% (active). The result for `Cc1cccc(C)c1OCC(N)C(C)C` (centres undefined) reads 15.4% (active); that for `O=c1[nH]ccc2c(O)cccc12`, 41.9% (active).

As for `CCCCCC(O)c1cccc(OCc2ccc3ccccc3n2)c1` (centres undefined), the inhibition is -4.5%. With `O=c1c(-c2ccc(O)cc2)coc2cc(O)cc(O)c12` the figure was 33.2% (active); with `C[C@@H](NCCc1ccc(O)cc1)[C@@H](O)c1ccc(O)cc1`, 14.4% (active). With `CCCN(CCc1ccccc1)C1CCc2c(O)cccc2C1` (centres undefined) the figure was 14% (active); with `NC[C@@H]1O[C@H](C23CC4CC(CC(C4)C2)C3)Cc2c1ccc(O)c2O`, 54% (active); with `CN(C)CC[C@@H](c1ccc(Cl)cc1)c1ccccn1`, 3.5% (active).

In the case of `O=C(CCCN1CCC(O)(c2ccc(Cl)cc2)CC1)c1ccc(F)cc1`, the inhibition was 4.3% (active). With `CCCCCN(C)CCC(O)(P(=O)(O)O)P(=O)(O)O` the figure was -4.8%.

With `CCN(CC)CCNC(=O)c1cc(S(C)(=O)=O)ccc1OC`, the inhibition is 0.6% (active). Consider `CCCCCCCC/C=C\CCCCCCCC(=O)NCCO`, for which the inhibition is 0.4% (active).

Turning to `COc1ccc(/C=C2\COc3ccc(C)cc3C2=O)cc1O`, the inhibition is 75.9% (active). `COCCOC(=O)C1=C(C)NC(C)=C(C(=O)OC/C=C/c2ccccc2)C1c1cccc([N+](=O)[O-])c1` (centres undefined): the inhibition was 32.1% (active).
